# VDR inh = inhibitors of human vitamin D receptor | VDR-SRC2-3 peptide fluorescence polarization, 2 h | Potency, µM, for inactives: max response, negative = inhibition, hits mostly inhibitors | 400,000 tested, 0.93% active | AID 504847
#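 Fluorescence polarization assay of small-molecule disruption of VDR binding to coregulator peptide SRC2-3. Compounds and controls pin-transferred, then read after 2 h incubation at ambient room temperature.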
# PLK1 PBD block = blocks phosphopeptide binding to human PLK1 polo-box domain; P53350; Plk1 PBD binding of FITC phosphopeptide, fluorescence polarization; Potency, µM, for inactives: max response, negative = inhibition, hits mostly inhibitors; 360,000 tested, 2.8% active; further: series mostly up to about 57 µM; nearly all actives have a fitted effect of over 65% in size
# TrxR1 substrate = is turned over as a substrate by rat TrxR1 | O89049 | purified TrxR1 substrate turnover, NADPH consumption readout | Potency, µM (doses to about 114 µM), for inactives: top-dose activity change, negative = substrate turnover | 390,000 tested, 0.01% active; further: nearly all actives have a fitted effect of over 50% in size
#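 Rat TrxR1, dispensed at 90 nM, was prereduced with 400 uM NADPH (final) for 5 min at ~22 deg C, then incubated with compound 15 min before 400 uM selenite. A first-read NADPH fluorescence drop versus no-compound background flagged substrates.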
# TrxR1 inh = rat TrxR1 inhibition; AID 588453; 390,000 tested, 1% active; recombinant rTrxR1, NADPH fluorescence consumption, selenite substrate; Potency, µM (highest dose often 114 µM), inactives show at the top dose activity change, negative = inhibition, most hits filed as inhibitors; further: nearly all actives have a fitted effect of over 65% in size
#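 Rat TrxR1 (90 nM in the dispensed reagent) was pre-reduced with 400 uM NADPH for 5 min at room temperature, then incubated with compound for 15 min. After 400 uM selenite was added, NADPH fluorescence (Ex 340/Em 450 nm) was followed for 8 min.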
# IDH1 R132H inh = human IDH1 R132H inhibition; Potency, µM (top dose mostly 76.6 µM), for inactives: at the top dose activity change, negative = inhibition, hits mostly inhibitors; 390,000 tested, 0.093% active; O75874; IDH1-R132H enzyme, NADPH consumption, diaphorase/resazurin fluorescence; AID 602179; further: nearly all actives have a fitted effect of over 65% in size
# Target sequence (O75874 whole entry R132H, stated change not applied): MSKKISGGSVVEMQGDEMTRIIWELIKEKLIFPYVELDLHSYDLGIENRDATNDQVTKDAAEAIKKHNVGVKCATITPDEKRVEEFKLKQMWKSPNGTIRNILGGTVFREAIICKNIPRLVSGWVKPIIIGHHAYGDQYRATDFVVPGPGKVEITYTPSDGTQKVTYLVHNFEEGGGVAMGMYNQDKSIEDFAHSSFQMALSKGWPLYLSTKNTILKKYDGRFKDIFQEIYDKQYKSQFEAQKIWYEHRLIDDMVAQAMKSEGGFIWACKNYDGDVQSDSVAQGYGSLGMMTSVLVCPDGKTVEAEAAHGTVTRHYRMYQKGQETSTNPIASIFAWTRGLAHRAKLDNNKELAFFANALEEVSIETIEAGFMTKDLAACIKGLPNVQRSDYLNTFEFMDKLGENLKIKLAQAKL
#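 IDH1-R132H (0.5 ug/mL dispensed) in pH 7.5 Tris buffer was preincubated 30 min with compound, then given a substrate mix of 0.016 mM NADPH and 2 mM alpha-KG for 80 min at room temperature; remaining NADPH was read by diaphorase/resazurin fluorescence.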
# Sfp inh = blocks B. subtilis Sfp PPTase activity; Potency, µM, without a hit: largest response in the series, negative = inhibition, usual class: inhibitors; Biochemical Sfp PPTase activity, qHTS; 310,000 tested, 3.5% active; Q9F4F7;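 further: the enzyme is Sfp with the accession as filed and its product quenches rhodamine fluorescence; 0% = enzyme reaction without inhibitor and -100% = no enzyme wells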
#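 Fluorescence-quenching assay: 15 nM Sfp-PPTase preincubated 15 min at room temperature with compound, then 5 uM rhodamine-CoA and 12.5 uM BHQ-2-labelled YbbR peptide added. Fluorescence (ex 525/em 598 nm) read at start and after 30 min; difference gives rate.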
# * = called active by the depositor; u = inconclusive; x = not tested or not shown; ! = a repeat was not active; [ ] = dose if it differs, or a comment. Only some compounds are listed: those with a hit (about 5.2% of all), similar ones and a draw of the others. The call rests on the fitted dose curve; in most records, active means well fitted curve in the direction sought with a large enough effect; inconclusive means small, poorly fitted or top-dose-only effect, or another doubt; inactive means no such curve, though single readings can be large; an effect the other way counts as inactive or inconclusive. Unless noted, on the % scale 0 is the no-effect control and ±100 the full control effect; potency means the concentration at half of the fitted maximal effect.
SMILES,VDR inh,PLK1 PBD block,TrxR1 substrate,TrxR1 inh,IDH1 R132H inh,Sfp inh
O=C(Nn1c(O)c(C=C2N=c3ccccc3=N2)sc1=S)c1ccccc1,1%,-4%,-1%[57.1 µM],-2%[57.1 µM],5%,-15%
CCC1CCC(C(=O)NNC(=O)c2cc(-c3ccco3)[nH]n2)CC1 (stereo not drawn),5%,-16%,3%[57.1 µM],17%[57.1 µM],1%,45µM*
CC(=O)c1ccc(OCCCC(=O)n2nnc3ccccc32)cc1,u,21µM*,15%[57.1 µM],u,2%,-5%
O=C(Cn1nc(-c2ccco2)ccc1=O)Nc1ccc(Cl)c(Cl)c1,2%,u,19%,u,2%,56µM*
CCOC(=O)c1cc(CC)sc1N1C(=O)CC(Sc2ncccc2C(=O)O)C1=O (stereo not drawn),-14%,-1%,0%,u,5%,-20%
C/C(=N\NC(=S)Nc1ccccc1C)c1ccc(O)cc1,u,11µM*,12%[57.1 µM],29%[57.1 µM],0%,25µM*
CC(C)CCNC(=O)c1cccc(S(=O)(=O)N2CCc3ccccc32)c1,13%,-2%,-1%[57.1 µM],-1%[57.1 µM],0%,-7%
Cc1ccc(S(=O)(=O)NCCC(=O)Nc2ccc(C)cc2C(=O)c2ccccc2)cc1,u,27µM*,2%[57.1 µM],0%[57.1 µM],5%,-3%
O=C(NCc1ccco1)c1ccc2nc3sc4c(c3c(=O)n2c1)CCCC4,x,x,x,x,x,10µM*
Cc1c(NC(=O)Nc2cccs2)cccc1[N+](=O)[O-],-17%,1%,3%,22%,0%,50µM*
CN(C)CCN(C(=O)c1ccc2ccccc2c1)c1nc2cc3c(cc2s1)OCCO3,-15%,-1%,0%,13%,5%,79µM*
O=C(NCCc1ccccc1F)C1CCC(=O)N(Cc2ccccc2F)C1 (stereo not drawn),-17%,27µM*,5%[57.1 µM],17%[57.1 µM],10%,3%
Cc1nnc(SC/C=C/c2ccccc2)n(N)c1=O,-25%,-2%,2%[57.1 µM],5%,3%,9%
CCOc1ccccc1-c1nnc(SCc2ccc(Cl)cc2)o1,-3%,x,2%,19%,17%,x
CCCCC(=O)c1ccc(OC(=O)c2ccc([N+](=O)[O-])cc2)cc1,-12%,-5%,-4%[2.29 µM],3%[2.29 µM],-8%,x
O=C(NCc1ccccc1)c1cccnc1,u,-14%,3%,31%,-8%,15%
CCCNC(=O)OCc1cccnc1Sc1ccc(C)cc1,-5%,27µM*,4%[57.1 µM],3%[57.1 µM],2%,10%
O=C1CN(/N=C/c2ccc(-c3ccc([N+](=O)[O-])cc3)o2)C(=O)N1,-7%,x,x,x,x,89µM*!
O=C(NCCO)c1ccc2c3n(nc2c1)-c1ccc(Cl)cc1CO3,11%,-2%,11%,10%,12%,89µM*
CCCCn1c(N)c(-c2nc3ccccc3o2)c2c([N+](=O)[O-])nn(C)c(=O)c21,4%,-29%,10%,16%[57.1 µM],-2%,5%
CC(C)C[C@H](NC(=O)[C@H](CCCCN)NC(=O)[C@H](CCCNC(=N)N)NC(=O)[C@H](C)NC(=O)[C@H](CO)NC(=O)[C@H](CCCCN)NC(=O)[C@H](CCCNC(=N)N)NC(=O)[C@H](C)NC(=O)CNC(=O)[C@@H](NC(=O)[C@H](Cc1ccccc1)NC(=O)CNC(=O)CNC(=O)[C@@H](N)Cc1ccccc1)[C@@H](C)O)C(=O)N[C@@H](C)C(=O)N[C@@H](CC(N)=O)C(=O)N[C@@H](CCC(N)=O)C(=O)O,5%,x,x,x,x,-5%
COc1cc(C2Nc3ccccc3C(=O)N2NS(C)(=O)=O)c([N+](=O)[O-])cc1OC (stereo not drawn),u,-9%,6%[57.1 µM],3%[57.1 µM],5%,u
O=C1C=C(NCCO)C(=O)c2cnccc21,x,x,x,x,x,-1%
COc1ccccc1N1CCN(C2CCCN(C(=O)CCc3ccccn3)C2)CC1 (stereo not drawn),-13%,3%,7%,-6%,7%,10%
Cc1ccc(C)c(-c2ccc(C(=O)O)o2)c1,126µM*,x,x,x,x,112µM*
SMILES,VDR inh,PLK1 PBD block,TrxR1 substrate,TrxR1 inh,IDH1 R132H inh,Sfp inh
C=CCCCCCCCCCBr,-7%,x,x,x,x,1%
O=C(O)C1CCC[C@@H]2[C@@H]3CC(CN12)[C@@H]1CCCCN1C3 (stereo partly drawn),-4%,x,x,x,x,7%
COc1ccc(Nc2nnc(C)c(=O)[nH]2)cc1,-12%,-6%,-3%,6%,3%,16%
COCCC(=O)N1CCC(Oc2ccc(C(=O)NCc3cccc(C)n3)cc2)CC1,-21%,-11%,7%,29%,1%,2%
Fc1cccc(Cl)c1C1Nc2cccc3cccc(c23)N1,u,-19%,-4%,56µM*,-3%,-15%
COc1ccc(/C(N)=N/OC(=O)CCCN2C(=O)c3ccccc3C2=O)cc1OC,u,24µM*,3%[57.1 µM],20%[57.1 µM],5%,15%
CC(=C\c1ccco1)/C=C1/SC(=S)N(CC(=O)O)C1=O,6%,-11%,-23%,u,-11%,28µM*
CCN(CC)CCCn1c2c(c(SCC(=O)Nc3nccs3)nc1=O)CCC2,-3%,5%,7%[57.1 µM],19%[57.1 µM],-10%,x
CCC1C/C(=C/c2ccco2)C(=O)/C(=C/c2ccco2)C1 (stereo not drawn),x,x,x,x,x,32µM*
COc1ccc(OC)c(C2=Nn3c(nnc3-c3ccc(OC)c(OC)c3)SC2)c1,x,x,x,x,x,-16%
Cc1cccc(NCCC(=O)c2ccc(Br)cc2)c1,-11%,-19%,-3%,25µM*,3%,1%
Cc1ccc(CC(NC(=O)c2ccc(C)cc2)C(=O)O)cc1 (stereo not drawn),-8%,-6%,1%,11%,-10%,x
Cc1ccccc1C(=O)Nc1nnc(S(=O)(=O)N(C)Cc2ccco2)s1,u,-10%,4%,45µM*,13%,45µM*
O=C(O)c1ccccc1/C=N/n1c(C2CCCCC2)n[nH]c1=S,u,-18%,13%[57.1 µM],10%[57.1 µM],2%,-12%
COc1cccc(NC(=O)Cn2c(=O)n(CCCCC(=O)NCCc3ccccc3)c(=O)c3ccccc32)c1,-6%,x,-5%,6%,9%,x
Cc1ccc(Cn2c(=O)c3cccnc3n(CC(=O)Nc3cc(Cl)ccc3C)c2=O)cc1,-18%,x,8%,20%,-15%,x
CC1(C)OC(=O)C=C[C@@]2(C)C1C[C@@H](O)[C@]1(C)C2CC[C@@]2(C)C(c3ccoc3)OC(=O)[C@H]3O[C@]321 (stereo partly drawn),-3%,x,x,x,x,-4%
CC[C@H](C)[C@@H](CO)NC(=O)[C@H]1O[C@@H](n2ccc(N)nc2=O)[C@H](O)[C@@H]1O,x,0%,x,x,x,x
O=C(/C=C/c1ccco1)c1cccc([N+](=O)[O-])c1,71µM*,-20%,4%[11.4 µM],-62%[57.1 µM],9%,x

# High-throughput results deposited in PubChem BioAssay by National Center for Advancing Translational Sciences (NCATS).
